A short description of test [1]: CEETOX_H295R_OHPROG_noMTC: CeeTox H295R High-throughput Steroidogenesis Assay for OH-Progesterone (OHPROG), maximum tolerated concentration (MTC) filtered results only (AID 2283914). To be noted: actives raise or lower the signal. The procedure, abridged:
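H295R human adrenal cells prestimulated 48 h with 10 uM forskolin, then exposed 48 h to test chemical (0.1% DMSO final). Medium 17alpha-hydroxyprogesterone extracted with MTBE, quantified by HPLC-MS/MS; bidirectional fit versus DMSO, concentrations not MTC-filtered.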

Test [2] can be described thus: CEETOX_H295R_CORTISOL_noMTC: CeeTox H295R High-throughput Steroidogenesis Assay for Cortisol, maximum tolerated concentration (MTC) filtered results only (AID 2283916). To be noted: actives raise or lower the signal. The procedure, abridged:
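H295R adrenal cells were pre-stimulated 48 h with 10 uM forskolin, then exposed 48 h to test chemical in 0.1% DMSO. Medium cortisol was measured by MTBE extraction and HPLC-MS/MS; bidirectional fit versus DMSO, concentrations not MTC-filtered.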

Test [3] is described as follows: CEETOX_H295R_CORTIC_noMTC: CeeTox H295R High-throughput Steroidogenesis Assay for Corticosterone (CORTIC), maximum tolerated concentration (MTC) filtered results only (AID 2283917). Conditions: actives raise or lower the signal. As for the experimental part: CEETOX_H295R is a cell-based, multiplexed-readout assay that uses H295R, a human adrenal gland cell line, with measurements taken at 48 hours after chemical dosing in a 96-well plate.CEETOX_H295R_CORTIC_noMTC is one of 12 assay component(s) measured or calculated from the CEETOX_H295R assay (11 hormones and 1 viability assay). It is designed to make measurements of hormone induction, a form of inducible reporter, as detected with absorbance signals by HPLC-MS-MS technology. The concentrations for these components have not been pre-filtered for the maximum tolerated concentration (MTC) based on the MTT assay (_noMTC).Data from the assay component CEETOX_H295R_CORTIC_noMTC was analyzed into 1 assay endpoint. This assay endpoint, CEETOX_H295R_CORTIC_noMTC, was analyzed with bidirectional fitting relative to DMSO as the negative control and baseline of activity. […]
Cell culture and media preparation procedures were conducted in accordance with OECD Test No. 456 guidelines, with minor modifications. […] For steroid quantification, media samples were shipped to OpAns, LLC (Durham, NC) on dry ice, and samples were thawed to room temperature prior to liquid-liquid extraction. […] Steroid hormones were separated by HPLC, eluted using a reverse phase C18 gradient with electrospray positive ionization, followed by quantification by tandem mass spectrometry (MS/MS). […]

Test [4] can be described thus: CEETOX_H295R_DOC_noMTC: CeeTox H295R High-throughput Steroidogenesis Assay for DOC, maximum tolerated concentration (MTC) filtered results only (AID 2283918). Conditions: actives raise or lower the signal. The procedure, abridged: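 H295R cells prestimulated 48 h with 10 uM forskolin, then exposed 48 h to test chemical (0.1% DMSO final). Medium 11-deoxycorticosterone extracted with MTBE, quantified by HPLC-MS/MS; bidirectional fit versus DMSO, concentrations not MTC-filtered.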

A short description of test [5]: CEETOX_H295R_ESTRADIOL_noMTC: CeeTox H295R High-throughput Steroidogenesis Assay for Estradiol, maximum tolerated concentration (MTC) filtered results only (AID 2283919). Conditions: actives raise or lower the signal. The essentials:
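H295R human adrenal cells pre-stimulated 48 h with 10 uM forskolin, then exposed 48 h to chemical (0.1% DMSO final). Estradiol in medium measured by HPLC-MS/MS after MTBE extraction and dansyl derivatization; bidirectional fit versus DMSO, concentrations not MTT-filtered.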

Test [6] can be described thus: CEETOX_H295R_PROG_noMTC: CeeTox H295R High-throughput Steroidogenesis Assay for Progesterone (PROG), maximum tolerated concentration (MTC) filtered results only (AID 2283920). To be noted: actives raise or lower the signal. The procedure, abridged: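 H295R human adrenal cells were prestimulated 48 h with 10 uM forskolin, then exposed 48 h to test chemical (0.1% DMSO final). Progesterone in medium was quantified by HPLC-MS/MS; bidirectional fitting versus DMSO, concentrations not MTC-filtered.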

Test [7] is described as follows: CEETOX_H295R_ESTRONE_noMTC: CeeTox H295R High-throughput Steroidogenesis Assay for Estrone, maximum tolerated concentration (MTC) filtered results only (AID 2283921). Conditions: actives raise or lower the signal. The essentials: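 H295R cells prestimulated 48 h with 10 uM forskolin, then exposed 48 h to chemical in 0.1% DMSO; medium estrone measured by HPLC-MS/MS after MTBE extraction and dansyl derivatization, fitted bidirectionally versus DMSO without MTT-based MTC filtering.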

A further test deals with PGR (gene 5241) (UniProt P06401). Kind of test: TOX21_PR_BLA_Followup_Agonist_ratio: Tox21 HEK293 Progesterone Receptor (PR) Agonism Beta-lactamase Follow-Up Assay, Ratio (AID 2283933; active = hit-call score of the fitted dose curve at least 0.9, where 1 is the maximum). The essentials:
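PR-UAS-bla HEK293T cells (GAL4-UAS beta-lactamase reporter) in medium with 2% charcoal-stripped FBS received compounds after 6 hr at 37C, then incubated 16 hr. LiveBLAzer FRET substrate added, 2 hr room temperature; cleaved/uncleaved (ch2/ch1) ratio fitted upward versus DMSO.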

A short description of test [8]: CEETOX_H295R_ANDR_noMTC: CeeTox H295R High-throughput Steroidogenesis Assay for Androstenedione (ANDR), maximum tolerated concentration (MTC) filtered results only (AID 2283915). To be noted: actives raise or lower the signal. The essentials:
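H295R cells, passage 10 or below, prestimulated 48 h with 10 uM forskolin, then exposed 48 h to chemical in 0.1% DMSO. Medium androstenedione extracted with MTBE, quantified by HPLC-MS/MS; concentrations not MTC-filtered; bidirectional fit versus DMSO.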

The nature of test [9]: CEETOX_H295R_TESTO_noMTC: CeeTox H295R High-throughput Steroidogenesis Assay for Testosterone (TESTO), maximum tolerated concentration (MTC) filtered results only (AID 2283924). To be noted: actives raise or lower the signal. The essentials:
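H295R cells prestimulated 48 h with 10 uM forskolin, then exposed 48 h to chemicals in 0.1% DMSO final. Testosterone in medium quantified by MTBE extraction and HPLC-MS/MS; bidirectional fit versus DMSO, concentrations […] filtered by MTT-based maximum tolerated concentration.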

Inconclusive results are not listed. Calls of active or inactive are those of the source. The calls were made as follows, unless noted: active = hit-call score of the fitted dose curve at least 0.9, where 1 is the maximum; inactive = score below 0.9.

Chain of PGR (gene 5241) (P06401 whole entry, looked up, the tested form may be a part): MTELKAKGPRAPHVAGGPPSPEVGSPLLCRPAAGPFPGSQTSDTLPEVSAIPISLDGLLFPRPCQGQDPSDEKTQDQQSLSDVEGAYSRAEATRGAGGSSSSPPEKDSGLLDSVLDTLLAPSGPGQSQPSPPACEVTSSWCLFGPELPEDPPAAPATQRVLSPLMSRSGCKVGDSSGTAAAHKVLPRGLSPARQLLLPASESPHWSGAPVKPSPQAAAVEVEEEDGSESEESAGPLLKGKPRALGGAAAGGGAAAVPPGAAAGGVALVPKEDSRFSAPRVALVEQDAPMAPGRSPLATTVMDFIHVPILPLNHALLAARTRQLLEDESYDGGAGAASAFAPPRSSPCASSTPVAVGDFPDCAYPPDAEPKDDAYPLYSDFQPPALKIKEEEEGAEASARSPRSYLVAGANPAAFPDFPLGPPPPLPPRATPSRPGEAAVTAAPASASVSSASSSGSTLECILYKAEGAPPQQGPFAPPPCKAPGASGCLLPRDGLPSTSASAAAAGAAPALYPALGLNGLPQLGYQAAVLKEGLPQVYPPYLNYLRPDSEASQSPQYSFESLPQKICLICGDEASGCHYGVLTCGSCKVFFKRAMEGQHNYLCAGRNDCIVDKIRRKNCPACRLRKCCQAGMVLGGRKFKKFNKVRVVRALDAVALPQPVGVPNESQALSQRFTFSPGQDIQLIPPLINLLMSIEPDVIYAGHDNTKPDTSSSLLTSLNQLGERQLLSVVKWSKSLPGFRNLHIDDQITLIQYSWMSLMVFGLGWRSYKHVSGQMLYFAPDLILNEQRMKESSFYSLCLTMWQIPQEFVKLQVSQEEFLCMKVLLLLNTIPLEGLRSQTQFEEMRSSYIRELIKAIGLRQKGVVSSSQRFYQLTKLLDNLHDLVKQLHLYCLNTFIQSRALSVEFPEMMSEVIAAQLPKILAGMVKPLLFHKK

Regarding `Nc1c(Br)cc([N+](=O)[O-])cc1Br`, in test [1], the AC50 – broadly, the concentration at which the activity in the assay is half-maximal – was 20.7 µM (active). Also, the molecule was called inactive in [2], in [3], in [4], in test [5], in [6] and in test [7].

For the molecule `O=C(c1ccccc1)c1ccc(O)cc1O`, the outcome with PGR (gene 5241) was inactive.

In the case of `CC(C)(C)c1cc(CCC(=O)NCCCCCCNC(=O)CCc2cc(C(C)(C)C)c(O)c(C(C)(C)C)c2)cc(C(C)(C)C)c1O`, the AC50 in [1] is 0.203 µM (active); in test [6] it was 0.452 µM (active). Besides, the molecule was called inactive in test [8], in test [2], in test [3], in test [4], in test [5] and in test [7]. In test [9], the molecule was classed as inactive.

(Values after PubChem BioAssay (EPA / NIEHS).)
